Data as given in PubChem BioAssay (Tox21).
Records with an inconclusive call do not appear. Activity calls are given as the source filed them. Unless noted, calls follow the shape of the dose curve; as a rule, active = well fitted curve in the direction sought with a large enough effect in the repeat runs; inconclusive = weak or mixed curves; inactive = no such curve, though single readings can be large; an effect the other way counts as inactive or inconclusive.

How the values were obtained:
[1] = qHTS assay to identify small molecule agonists of the NFkB signaling pathway - cell viability counter screen (AID 1159515; calls by dose curve; also: series mostly up to about 61 µM; % is scaled to controls: 0 for no effect and ±100 for the full control effect; nearly all actives have a fitted effect of over 55% in size)
Method in brief: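 NFkB-bla ME-180 cells, 2,000/well, plated overnight at 37 C; compound added for 5 hr at 37 C. Viability read in the same wells as the bla reporter, by CellTiter-Glo luminescence after 30 min at room temperature.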

[2] = qHTS assay to identify small molecule agonists of the endoplasmic reticulum stress response signaling pathway (AID 1159516; active = well fitted activation curve with a large enough effect in the signal ratio in the repeat runs, not every such curve was filed as active; the % refers to the signal ratio; also: % is scaled to controls: 0 for no effect and ±100 for the full control effect)
Method in brief: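 CellSensor ESRE-bla HeLa cells, 1,500 per well, plated overnight, then exposed to compounds for 5 hr at 37 C. Beta-lactamase reporter read with LiveBLAzer B/G FRET substrate after 2 hr at room temperature, 405 nm excitation, 460 and 530 nm emission.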

[3] = qHTS assay to identify small molecule agonists of the endoplasmic reticulum stress response signaling pathway - cell viability counter screen (AID 1159517; calls by dose curve;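 also: HeLa cells carrying an ER stress response element beta-lactamase reporter; series mostly up to about 61 µM; % is scaled to controls: 0 for no effect and ±100 for the full control effect; nearly all actives have a fitted effect of over 50% in size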)
Method in brief: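 ESRE-bla HeLa cells, 1,500 per well, seeded overnight then treated with compounds for 5 hr at 37 C. After the beta-lactamase read, viability in the same wells is measured by CellTiter-Glo luminescence after 30 min at room temperature.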

[4] = qHTS assay to identify small molecule antagonists of the retinoid-related orphan receptor gamma (ROR-gamma) signaling pathway - cell viability counter screen (AID 1159520); also: % is scaled to controls: 0 for no effect and ±100 for the full control effect; nearly all actives have a fitted effect of over 50% in size
Method in brief: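 Tet-on ROR gamma CHO cells were given compounds for 2 hr, then doxycycline hyclate at 1 uM final, and incubated 16 hr at 37 C. Viability was measured as ATP content by CellTiter-Glo luminescence.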

[5] = target: Nuclear receptor ROR-gamma (Homo sapiens) (UniProt P51449); assay: qHTS assay to identify small molecule antagonists of the retinoid-related orphan receptor gamma (ROR-gamma) signaling pathway (AID 1159521;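 also: CHO cells with doxycycline inducible ROR-gamma driving an RORE luciferase reporter; top concentration of the series differs between compounds; % is scaled to controls: 0 for no effect and ±100 for the full control effect; nearly all actives have a fitted effect of over 50% in size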)
Method in brief: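 RORγ antagonism is scored from reduced reporter luminescence in Tet-on CHO cells. Induction used 1 uM final doxycycline hyclate for 16 h at 37 C, following a 2 h compound exposure.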

[6] = qHTS assay to identify small molecule agonists of the AP-1 signaling pathway - cell viability counter screen (AID 1159525; calls by dose curve; also: nearly all actives have a fitted effect of over 55% in size)
Method in brief: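 AP-1-bla ME-180 cells in Opti-MEM with 0.5% dialyzed FBS, compound exposure 5 h at 37 C in 15-point titration. Viability read in the same wells as ATP content by CellTiter-Glo luminescence, normalised to tetra-n-octylammonium bromide and DMSO controls.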

[7] = qHTS assay to identify small molecule agonists of the AP-1 signaling pathway (AID 1159526; calls by dose curve; also: % is scaled to controls: 0 for no effect and ±100 for the full control effect)
[8] = target: Retinoic acid receptor RXR-alpha (Homo sapiens) (UniProt P19793); assay: qHTS assay to identify small molecule agonists of the RXR signaling pathway (AID 1159527; calls by dose curve; also: % is scaled to controls: 0 for no effect and ±100 for the full control effect; nearly all actives have a fitted effect of over 35% in size)
Chain of Retinoic acid receptor RXR-alpha (Homo sapiens) (P19793 whole entry, looked up): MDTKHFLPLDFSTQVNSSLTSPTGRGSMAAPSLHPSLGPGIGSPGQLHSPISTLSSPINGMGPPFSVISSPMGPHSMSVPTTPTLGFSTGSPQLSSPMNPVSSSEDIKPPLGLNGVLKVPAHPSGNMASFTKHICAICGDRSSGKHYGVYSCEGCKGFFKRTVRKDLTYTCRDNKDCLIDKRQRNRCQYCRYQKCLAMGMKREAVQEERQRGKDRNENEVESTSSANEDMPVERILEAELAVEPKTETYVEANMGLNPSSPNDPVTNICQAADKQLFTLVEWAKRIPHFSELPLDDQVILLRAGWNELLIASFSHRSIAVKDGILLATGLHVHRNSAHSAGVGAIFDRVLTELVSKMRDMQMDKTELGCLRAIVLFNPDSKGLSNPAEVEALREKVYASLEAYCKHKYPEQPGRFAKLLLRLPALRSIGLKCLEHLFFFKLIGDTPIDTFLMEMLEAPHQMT
Method in brief: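 qHTS of the Tox21 10K library in GeneBLAzer RXR-alpha HEK 293T cells carrying a beta-lactamase reporter […]; 16 hr treatment, 9-cis retinoic acid as agonist control, FRET read-out.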

[9] = qHTS assay to identify small molecule agonists of the RXR signaling pathway - cell viability counter screen (AID 1159529); also: series mostly up to about 77 µM; % is scaled to controls: 0 for no effect and ±100 for the full control effect; nearly all actives have a fitted effect of over 50% in size
Method in brief: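 Cell viability is measured by CellTiter-Glo luminescence, 30 min at room temperature, in wells already read for beta-lactamase. Engineered HEK 293T cells (RXR-alpha-UAS-bla) are dosed 16 hr at 37 C. Tetraoctyl ammonium bromide serves as positive control.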

[10] = qHTS assay to identify small molecule antagonists of the retinoid acid receptor (RAR) signaling pathway - cell viability counter screen (AID 1159551); also: % is scaled to controls: 0 for no effect and ±100 for the full control effect; nearly all actives have a fitted effect of over 35% in size
Method in brief: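 C3RL4 RARE-luciferase cells, 1,000/well, incubated overnight, then dosed with compound plus 1 uM retinol (final). After 6 hr at 37 C, viability read by CellTiter-Glo ATP luminescence following 30 min at room temperature.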

[11] = qHTS assay to identify small molecule antagonists of the estrogen related receptor (ERR) signaling pathway from Tox21 library - cell viability counter screen (AID 1224834); also: % is scaled to controls: 0 for no effect and ±100 for the full control effect; nearly all actives have a fitted effect of over 30% in size
Method in brief: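 ERR reporter cells, 2,000 per well, rested 6 h, then exposed to compound in DMSO for 17.5 hours at 37 C. Viability read as fluorescence after 30 min with CellTiter-Fluor.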

[12] = qHTS assay to identify small molecule antagonists of the vitamin D receptor (VDR) signaling pathway - cell viability counter screen (AID 743225)
Method in brief: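 Cells (VDR-UAS-bla HEK 293T) are plated, rested 4 h at 37C, dosed with compound and 3 nM final 1-alpha,25-dihydroxy vitamin D3, and incubated 16 h. Viability is taken from CellTiter-Glo luminescence in the reporter wells.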

[13] = qHTS assay to identify small molecule antagonists of the estrogen related receptor (ERR) signaling pathway - cell viability counter screen (AID 1224818); also: series mostly up to about 46 µM; % is scaled to controls: 0 for no effect and ±100 for the full control effect
Method in brief: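 ERR cells, 2,000 per well, compound added after 6 h and incubated 17.5 h at 37 C. Viability read by CellTiter-Fluor fluorescence after a further 30 min at 37 C.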

[14] = qHTS assay to identify small molecule antagonists of the estrogen related receptor signaling pathway with the pleiotropic PPARgamma coactivator (PGC) cell viability counter screen (AID 1224822; also: series mostly up to about 46 µM; % is scaled to controls: 0 for no effect and ±100 for the full control effect)
Method in brief: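 PGC/ERR cells rested 6 h, then compound-treated 17.5 h at 37 C. CellTiter-Fluor added for 30 min at 37 C, viability measured by fluorescence intensity.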

[15] = qHTS assay to identify small molecule antagonists of the estrogen related receptor (ERR) signaling pathway (AID 1224819)
Method in brief: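 ERR reporter cell line (NTP) plated at 2,000 cells/well, settled 6 h at 37C/5% CO2, then exposed to LOPAC compounds for 18 h at 37C. One-Glo luciferase luminescence read after 30 min at room temperature.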

[16] = qHTS assay to identify small molecule agonists of the estrogen related receptor (ERR) signaling pathway (AID 1224820); also: % is scaled to controls: 0 for no effect and ±100 for the full control effect
Method in brief: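 ERR reporter cell line (from NTP), 2,000 cells/well, incubated 6 h before compound addition, then 18 h at 37 C. Luminescence measured 30 min after One-Glo reagent at room temperature.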

[17] = system: estrogen-related receptor alpha (ERRalpha) with PGC-1alpha coactivator, human; assay: qHTS assay to identify small molecule antagonists of the estrogen related receptor signaling pathway with the pleiotropic PPARgamma coactivator (PGC) (AID 1224821; calls by dose curve)
Method in brief: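 PGC/ERR reporter cell line, plated 6 h before compound addition, then exposed 18 h at 37 °C. Luciferase activity read by luminescence 30 min after One-Glo addition; decrease indicates antagonism.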

[18] = qHTS assay to identify small molecule agonists of the estrogen related receptor signaling pathway with the pleiotropic PPARgamma coactivator (PGC) (AID 1224823); also: % is scaled to controls: 0 for no effect and ±100 for the full control effect
Method in brief: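 PGC/ERR reporter cells seeded 6 h, then exposed to compounds (23 nL in DMSO) for 18 h at 37 C. One-Glo luciferase luminescence read after 30 min at room temperature.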

[19] = qHTS assay to identify small molecule agonists of the retinoic acid receptor (RAR) signaling pathway (AID 1159553); also: % is scaled to controls: 0 for no effect and ±100 for the full control effect
Method in brief: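 C3RL4 RARE-luciferase cells were seeded at 1,000/well and grown overnight at 37 C, then exposed to compounds for 6 hr at 37 C, 5% CO2. Luciferase reagent was added and luminescence was read after 30 min at room temperature.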

[K+]
inactive: outcome [1] | outcome [2] | outcome [3] | outcome [4] | Potency [5] | outcome [6] | outcome [7] | Potency [8] | Potency [9] | outcome [10] | Potency [11]

Cc1nc(C2CCCCC2)c(-c2ccc(S(N)(=O)=O)c(F)c2)o1
inactive: outcome [12] | outcome [1] | outcome [2] | outcome [3] | outcome [4] | Potency [5] | outcome [6] | outcome [7] | Potency [8] | Potency [9] | outcome [10] | Potency [11]

CCCCc1nc(Cl)c(CO)n1Cc1ccc(-c2ccccc2-c2nn[nH]n2)cc1
inactive: outcome [12] | outcome [1] | outcome [2] | outcome [3] | outcome [4] | Potency [5] | outcome [6] | outcome [7] | Potency [8] | Potency [9] | outcome [10] | Potency [11]

CCCOC(=O)CC
inactive: outcome [12] | outcome [1] | outcome [2] | outcome [3] | outcome [4] | Potency [5] | outcome [6] | outcome [7] | Potency [8] | Potency [9] | outcome [10] | Potency [11]

CC(C)C1CCC(O)CC1 (configuration not stated)
inactive: outcome [12] | outcome [1] | outcome [2] | outcome [3] | outcome [4] | Potency [5] | outcome [6] | outcome [7] | Potency [8] | Potency [9] | outcome [10] | Potency [11]

CCO[Si](OCC)(OCC)c1ccccc1
inactive: outcome [12] | outcome [1] | outcome [2] | outcome [3] | outcome [4] | Potency [5] | outcome [6] | outcome [7] | Potency [8] | Potency [9] | outcome [10] | Potency [11]

O=C(O)c1cn(C2CC2)c2cc(N3CCNCC3)c(F)cc2c1=O
inactive: outcome [1] | outcome [2] | outcome [3] | outcome [4] | Potency [5] | outcome [6] | outcome [7] | Potency [8] | Potency [9] | outcome [10] | Potency [11]

CC1(C)[C@@H]2CC[C@@]1(C)[C@H](O)C2
inactive: outcome [12] | outcome [1] | outcome [2] | outcome [3] | outcome [4] | Potency [5] | outcome [6] | outcome [7] | Potency [8] | Potency [9] | outcome [10] | Potency [11]

OCCc1ccccn1
inactive: outcome [1] | outcome [2] | outcome [3] | outcome [4] | Potency [5] | outcome [6] | outcome [7] | Potency [8] | Potency [9] | outcome [10] | Potency [11]

O=C(O)CCSCCC(=O)O
inactive: outcome [12] | outcome [1] | outcome [2] | outcome [3] | outcome [4] | Potency [5] | outcome [6] | outcome [7] | Potency [8] | Potency [9] | outcome [10] | Potency [11]

CC(=O)NC(=O)c1ccccc1O
inactive: outcome [12] | outcome [1] | outcome [2] | outcome [3] | outcome [4] | Potency [5] | outcome [6] | outcome [7] | Potency [8] | Potency [9] | outcome [10] | Potency [11]

NC(CCC(=O)O)C(=O)O (configuration not stated)
inactive: outcome [12] | outcome [1] | outcome [2] | outcome [3] | outcome [4] | Potency [5] | outcome [6] | outcome [7] | Potency [8] | Potency [9] | outcome [10] | Potency [11]

c1ccc(Cc2ccccc2)cc1
inactive: outcome [12] | outcome [1] | outcome [2] | outcome [3] | outcome [4] | Potency [5] | outcome [6] | outcome [7] | Potency [8] | Potency [9] | outcome [10] | Potency [11]

NS(=O)(=O)Cc1noc2ccccc12
inactive: outcome [12] | outcome [1] | outcome [2] | outcome [3] | outcome [4] | Potency [5] | outcome [6] | outcome [7] | Potency [8] | Potency [9] | outcome [10] | Potency [11]

N[C@@H](CCC(=O)O)C(=O)O
inactive: outcome [12] | outcome [1] | outcome [2] | outcome [3] | outcome [4] | Potency [5] | outcome [6] | outcome [7] | Potency [8] | Potency [9] | outcome [10] | outcome [13] | outcome [14] | Potency [11]

Cc1ccc(C(=O)Nc2ccc(S(=O)(=O)O)c3cc(S(=O)(=O)O)cc(S(=O)(=O)O)c23)cc1NC(=O)c1cccc(NC(=O)Nc2cccc(C(=O)Nc3cc(C(=O)Nc4ccc(S(=O)(=O)O)c5cc(S(=O)(=O)O)cc(S(=O)(=O)O)c45)ccc3C)c2)c1
inactive: outcome [1] | outcome [2] | outcome [3] | outcome [4] | Potency [5] | outcome [6] | outcome [7] | Potency [8] | Potency [9] | outcome [10] | outcome [13] | outcome [15] | outcome [16] | outcome [17] | outcome [14] | outcome [18] | Potency [11]

Nc1c2c(nc3c1CCC3)CCCC2
inactive: outcome [12] | outcome [1] | outcome [2] | outcome [3] | outcome [4] | Potency [5] | outcome [6] | outcome [7] | Potency [8] | Potency [9] | outcome [10] | Potency [19]

C=CC(C)(CCC=C(C)C)OC(=O)CC (configuration not stated)
inactive: outcome [12] | outcome [1] | outcome [2] | outcome [3] | outcome [4] | Potency [5] | outcome [6] | outcome [7] | Potency [8] | Potency [9] | outcome [10] | Potency [11]

CC(C)C[C@@H](N)C(=O)O
inactive: outcome [1] | outcome [2] | outcome [3] | activity, negative = cytotoxicity [4] 3.47% [at 19 µM] | activity change, negative = inhibition [5] 6.26% [at 19 µM] | viability change, negative = cytotoxic [6] -0.425% [at 15.8 µM] | activation [7] -5.77% [at 15.8 µM] | activation [8] 4.08% [at 15.8 µM] | activity change, negative = cytotoxicity [9] 4.29% [at 15.8 µM] | activity change, negative = cytotoxicity [10] 3.59% [at 19 µM] | viability change, negative = cytotoxic [11] 1.15% [at 19 µM]

O=CN(CCO)CCO
inactive: outcome [1] | outcome [2] | outcome [3] | outcome [4] | Potency [5] | outcome [6] | outcome [7] | Potency [8] | Potency [9] | outcome [10] | Potency [11]
